{"source": "the supplement of paper PMC10127200", "note": "Structures can show the parent of a compound that is named as a salt.", "data": [{"test_system": "A549", "assay": "Euclidean distance of Cell Painting phenotypic profile (signed KS, 77 features) to DMSO centroid (dimensionless distance); 5 or 10 uM (library dependent); higher = stronger phenotypic change vs DMSO (phenoactivity)", "conditions": "48 h", "procedure,_shortened": "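Library compounds were applied at 10 or 5 uM, depending on the library, with 0.1% DMSO final, for 48 h to five cancer lines and a healthy fibroblast line. After staining, cells were imaged confocally at 20X across 9 fields per well, and Harmony extracted 77 features, each scored as a signed Kolmogorov-Smirnov statistic against vehicle wells on the same plate. Phenoactivity is the Euclidean distance between each profile and the median vehicle profile, with profiles first plate-position corrected, correlation-weighted and averaged over replicates at the top dose.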", "values": [{"smiles": "O=C(O)c1cc(/N=N/c2ccc(S(=O)(=O)Nc3ccccn3)cc2)ccc1O", "note": "[Sulfasalazine]", "Euclidean distance": 0.839}, {"smiles": "CO[C@H]1C[C@H](O[C@@H]2/C(C)=C/C[C@@H]3C[C@@H](C[C@]4(CC[C@H](C)[C@@H](C5CCCCC5)O4)O3)OC(=O)[C@@H]3C=C(C)/C(=N/O)[C@H]4OC/C(=C\\C=C\\[C@@H]2C)[C@]43O)O[C@@H](C)[C@@H]1O", "note": "[Selamectin]", "Euclidean distance": 3.16}, {"smiles": "Cc1cc(C(C)Nc2ccccc2)c2nc(N3CCOCC3)cc(=O)n2c1", "note": "(stereo unspecified)", "Euclidean distance": 1.16}, {"smiles": "CC(C)N1CCN(Cc2cnc(-c3cc(-c4cccc5[nH]ccc45)cc4[nH]ncc34)o2)CC1", "Euclidean distance": 3.89}, {"smiles": "COc1ccc(C2=N[C@@H](c3ccc(Cl)cc3)[C@@H](c3ccc(Cl)cc3)N2C(=O)N2CCNC(=O)C2)c(OC(C)C)c1", "note": "[Nutlin-3]", "Euclidean distance": 3.54}, {"smiles": "CN(C)c1ccc(O)c2c1C[C@H]1C[C@H]3[C@H](N(C)C)C(O)=C(C(N)=O)C(=O)[C@@]3(O)C(O)=C1C2=O", "note": "[Minocycline HCl]", "Euclidean distance": 1.38}, {"smiles": "Oc1cccc(O)c1", "note": "[Resorcinol]", "Euclidean distance": 1.19}, {"smiles": "CCOC(=O)[C@H](CCc1ccccc1)N[C@@H](C)C(=O)N1[C@H](C(=O)O)C[C@H]2CCCC[C@@H]21", "note": "[Trandolapril]", "Euclidean distance": 0.478}, {"smiles": "C=CC(=O)Nc1cc(Nc2nccc(-c3cn(C)c4ccccc34)n2)c(OC)cc1N(C)CCN(C)C", "note": "[Osimertinib (AZD9291)]", "Euclidean distance": 4.24}, {"smiles": "Cc1ccc(CNc2ncnc3ccc(-c4ccc(CO)o4)cc23)o1", "Euclidean distance": 1.95}, {"smiles": "O=C(O)CC[C@H]1CC[C@@](c2cc(F)ccc2F)(S(=O)(=O)c2ccc(Cl)cc2)CC1", "Euclidean distance": 1.71}]}]}
